Our source for the binding signal values is article PMC7862700, “An all-to-all approach to the identification of sequence-specific readers for epigenetic DNA modifications on cytosine”.

What all share (experiment): DAPPL (digital affinity profiling via proximity ligation, sequencing); 10 mM Tris-HCl pH 7.5, 50 mM NaCl, 1 mM DTT, 4% glycerol, room temperature, 30 min; GST-TFs on glutathione beads, 16-mer random dsDNA library, 0.1% formaldehyde crosslink after washing; high values mean tight binding
The target in one assay is T1, FEV (Homo sapiens, UniProt Q99581 1-238).
T1 sequence: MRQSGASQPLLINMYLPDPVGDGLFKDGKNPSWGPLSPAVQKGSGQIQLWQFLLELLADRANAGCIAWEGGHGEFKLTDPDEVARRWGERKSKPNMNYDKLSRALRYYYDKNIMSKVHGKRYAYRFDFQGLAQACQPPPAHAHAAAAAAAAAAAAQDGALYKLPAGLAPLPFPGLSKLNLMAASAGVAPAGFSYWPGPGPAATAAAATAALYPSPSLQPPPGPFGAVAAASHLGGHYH
To be noted: protein: recombinant; tags: N-terminal GST; dsDNA, one strand shown. The method, boiled down: (§1)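 Each value of binding signal is a hexamer's read frequency for a factor divided by the same hexamer's frequency in the tag-only sample. Barcoded, bead-captured GST fusions of human transcription factors made in yeast were pooled with that sample and incubated with 200 nmole of a random double-stranded 16-mer DNA library in Tris/NaCl/DTT/glycerol buffer at room temperature for 30 min. Washing, 0.1% formaldehyde crosslinking, proximity ligation, PCR and Illumina NextSeq500 sequencing followed.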

The next assay has as its target ETV5 (Homo sapiens, UniProt P41161 1-510). To be noted: protein: recombinant; tags: N-terminal GST; dsDNA, one strand shown. Summed up: as §1
The next assay has as its target HSF1 (Homo sapiens, UniProt Q00613 1-529). To be noted: protein: recombinant; tags: N-terminal GST; chain copies: 3; dsDNA, one strand shown. Summed up:
as §1

The target of another assay is T2, SPIC (Homo sapiens, UniProt Q8N5J4 1-248).
T2 sequence: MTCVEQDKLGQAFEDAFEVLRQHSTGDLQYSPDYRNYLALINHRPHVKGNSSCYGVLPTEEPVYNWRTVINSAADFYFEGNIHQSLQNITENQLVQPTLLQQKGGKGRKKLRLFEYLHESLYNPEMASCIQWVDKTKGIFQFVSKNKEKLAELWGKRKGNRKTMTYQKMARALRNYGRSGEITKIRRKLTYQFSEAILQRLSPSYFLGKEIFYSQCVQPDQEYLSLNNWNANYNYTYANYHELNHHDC
To be noted: protein: recombinant; tags: N-terminal GST; dsDNA, one strand shown. Summed up: as §1

A further assay has as its target ELF4 (Homo sapiens, UniProt Q99607 1-663). To be noted: protein: recombinant; tags: N-terminal GST; dsDNA, one strand shown. The method, boiled down: as §1
Another assay concerns the target T3, ELK4 (Homo sapiens, UniProt P28324-2 1-405).
T3 sequence: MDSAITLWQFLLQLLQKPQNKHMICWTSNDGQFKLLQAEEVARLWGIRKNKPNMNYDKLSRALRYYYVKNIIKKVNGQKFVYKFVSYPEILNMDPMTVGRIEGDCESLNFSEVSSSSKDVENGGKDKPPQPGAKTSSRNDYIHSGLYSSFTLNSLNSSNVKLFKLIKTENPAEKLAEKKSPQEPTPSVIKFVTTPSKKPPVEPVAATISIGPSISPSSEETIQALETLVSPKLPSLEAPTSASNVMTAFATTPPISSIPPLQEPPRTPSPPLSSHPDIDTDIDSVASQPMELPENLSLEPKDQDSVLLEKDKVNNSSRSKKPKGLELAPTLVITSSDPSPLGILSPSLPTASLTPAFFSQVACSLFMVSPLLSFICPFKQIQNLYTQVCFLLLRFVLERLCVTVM
To be noted: protein: recombinant; tags: N-terminal GST; dsDNA, one strand shown. Summed up: as §1

For a further assay, the target named is T4, ETV2 (Homo sapiens, UniProt O00321 1-342).
T4 sequence: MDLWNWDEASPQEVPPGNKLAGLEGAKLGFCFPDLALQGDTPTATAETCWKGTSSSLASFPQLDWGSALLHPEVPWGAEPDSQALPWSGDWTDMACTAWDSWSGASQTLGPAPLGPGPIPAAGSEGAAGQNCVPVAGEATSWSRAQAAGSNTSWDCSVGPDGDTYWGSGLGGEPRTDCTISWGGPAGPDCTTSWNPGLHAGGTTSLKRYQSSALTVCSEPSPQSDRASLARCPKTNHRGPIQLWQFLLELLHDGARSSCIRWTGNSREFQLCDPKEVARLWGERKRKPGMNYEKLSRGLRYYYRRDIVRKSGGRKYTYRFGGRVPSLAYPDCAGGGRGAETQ
To be noted: protein: recombinant; tags: N-terminal GST; dsDNA, one strand shown. The method, boiled down: as §1

The target in a further assay is T5, ELF3 (Homo sapiens, UniProt P78545 1-371).
T5 sequence: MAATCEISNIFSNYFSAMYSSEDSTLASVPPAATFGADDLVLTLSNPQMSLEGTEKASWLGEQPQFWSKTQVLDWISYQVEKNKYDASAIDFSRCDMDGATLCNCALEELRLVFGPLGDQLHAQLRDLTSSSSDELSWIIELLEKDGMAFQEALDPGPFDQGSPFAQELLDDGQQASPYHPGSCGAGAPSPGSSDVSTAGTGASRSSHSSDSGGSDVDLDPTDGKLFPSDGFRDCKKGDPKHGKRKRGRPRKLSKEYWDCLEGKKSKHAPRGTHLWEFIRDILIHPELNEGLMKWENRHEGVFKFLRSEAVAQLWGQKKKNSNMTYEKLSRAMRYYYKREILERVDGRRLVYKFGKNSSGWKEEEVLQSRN
To be noted: protein: recombinant; tags: N-terminal GST; dsDNA, one strand shown. Summed up:
as §1

The target of a further assay is CRX (Homo sapiens, UniProt O43186 1-299). To be noted: protein: recombinant; tags: N-terminal GST; dsDNA, one strand shown. The method, boiled down:
as §1

For a further assay, the target named is ETV1 (Homo sapiens, UniProt P50549 1-477). To be noted: protein: recombinant; tags: N-terminal GST; dsDNA, one strand shown. The method, boiled down:
as §1

The next assay deals with T6, ERF (Homo sapiens, UniProt P50548 1-548).
T6 sequence: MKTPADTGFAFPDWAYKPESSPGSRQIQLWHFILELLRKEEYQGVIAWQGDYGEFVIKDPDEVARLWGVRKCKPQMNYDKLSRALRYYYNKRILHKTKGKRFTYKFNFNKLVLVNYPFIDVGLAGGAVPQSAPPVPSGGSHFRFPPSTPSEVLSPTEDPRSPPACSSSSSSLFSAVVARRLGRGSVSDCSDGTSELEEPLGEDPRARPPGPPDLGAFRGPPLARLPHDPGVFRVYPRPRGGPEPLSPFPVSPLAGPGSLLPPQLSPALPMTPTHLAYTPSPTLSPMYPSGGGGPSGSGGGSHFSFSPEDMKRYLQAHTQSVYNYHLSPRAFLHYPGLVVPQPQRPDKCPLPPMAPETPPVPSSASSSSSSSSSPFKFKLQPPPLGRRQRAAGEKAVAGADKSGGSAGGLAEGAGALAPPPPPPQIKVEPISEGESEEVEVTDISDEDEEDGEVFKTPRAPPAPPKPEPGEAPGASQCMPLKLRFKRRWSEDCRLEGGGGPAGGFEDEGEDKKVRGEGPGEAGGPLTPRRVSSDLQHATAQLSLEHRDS
To be noted: protein: recombinant; tags: N-terminal GST; dsDNA, one strand shown. The method, boiled down: as §1

The target of the next assay is T7, ETV3L (Homo sapiens, UniProt Q6ZN32 1-361).
T7 sequence: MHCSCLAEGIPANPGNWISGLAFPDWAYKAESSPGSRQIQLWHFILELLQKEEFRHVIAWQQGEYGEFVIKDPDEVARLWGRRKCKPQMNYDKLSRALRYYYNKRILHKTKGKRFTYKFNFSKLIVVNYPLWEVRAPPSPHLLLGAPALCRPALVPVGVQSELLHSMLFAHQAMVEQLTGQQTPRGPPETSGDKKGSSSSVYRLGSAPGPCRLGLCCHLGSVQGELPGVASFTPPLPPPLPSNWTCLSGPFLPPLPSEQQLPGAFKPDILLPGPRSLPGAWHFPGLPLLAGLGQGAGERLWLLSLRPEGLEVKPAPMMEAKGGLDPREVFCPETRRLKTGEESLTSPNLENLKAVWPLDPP
To be noted: protein: recombinant; tags: N-terminal GST; dsDNA, one strand shown. Summed up: as §1

The target of a further assay is T8, ETS2 (Homo sapiens, UniProt P15036 1-469).
T8 sequence: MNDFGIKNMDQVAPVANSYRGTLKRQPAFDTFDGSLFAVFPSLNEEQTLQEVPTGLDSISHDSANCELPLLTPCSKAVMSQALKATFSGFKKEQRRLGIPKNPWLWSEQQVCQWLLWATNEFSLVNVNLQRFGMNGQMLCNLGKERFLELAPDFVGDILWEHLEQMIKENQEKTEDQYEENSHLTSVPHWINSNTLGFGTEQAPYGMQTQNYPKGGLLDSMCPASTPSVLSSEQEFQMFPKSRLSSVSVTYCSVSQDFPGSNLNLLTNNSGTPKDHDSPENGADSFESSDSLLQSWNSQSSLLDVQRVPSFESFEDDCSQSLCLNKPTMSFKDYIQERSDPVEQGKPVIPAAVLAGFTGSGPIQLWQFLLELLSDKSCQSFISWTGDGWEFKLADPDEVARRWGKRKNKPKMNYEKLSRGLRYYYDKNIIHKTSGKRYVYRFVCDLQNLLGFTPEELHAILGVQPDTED
To be noted: protein: recombinant; tags: N-terminal GST; dsDNA, one strand shown. Summed up:
as §1

Another assay concerns the target T9, SPDEF (Homo sapiens, UniProt O95238 1-335).
T9 sequence: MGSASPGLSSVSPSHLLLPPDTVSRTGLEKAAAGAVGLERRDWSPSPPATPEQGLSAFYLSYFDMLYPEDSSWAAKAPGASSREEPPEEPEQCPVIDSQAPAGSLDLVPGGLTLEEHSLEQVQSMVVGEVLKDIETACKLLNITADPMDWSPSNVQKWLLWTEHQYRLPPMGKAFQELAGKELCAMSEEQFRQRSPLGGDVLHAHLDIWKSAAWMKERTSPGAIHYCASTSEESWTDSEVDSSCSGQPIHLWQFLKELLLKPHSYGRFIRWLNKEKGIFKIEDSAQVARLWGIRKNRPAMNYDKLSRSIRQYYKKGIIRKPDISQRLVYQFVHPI
To be noted: protein: recombinant; tags: N-terminal GST; dsDNA, one strand shown. The method, boiled down:
as §1

Another assay has as its target T10, ETV7 (Homo sapiens, UniProt Q9Y603 1-341).
T10 sequence: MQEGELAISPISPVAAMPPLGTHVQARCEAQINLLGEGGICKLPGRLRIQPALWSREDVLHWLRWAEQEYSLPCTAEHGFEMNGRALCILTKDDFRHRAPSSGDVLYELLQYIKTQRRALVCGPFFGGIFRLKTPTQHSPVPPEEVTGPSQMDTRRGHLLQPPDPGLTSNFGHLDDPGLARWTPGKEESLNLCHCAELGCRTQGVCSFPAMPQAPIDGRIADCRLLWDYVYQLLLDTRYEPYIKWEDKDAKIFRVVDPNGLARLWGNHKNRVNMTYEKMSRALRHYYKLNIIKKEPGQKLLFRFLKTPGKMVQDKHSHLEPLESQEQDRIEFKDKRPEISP
To be noted: protein: recombinant; tags: N-terminal GST; dsDNA, one strand shown. Summed up: as §1

For another assay, the target named is T11, ELF5 (Homo sapiens, UniProt Q9UKW6-2 1-255).
T11 sequence: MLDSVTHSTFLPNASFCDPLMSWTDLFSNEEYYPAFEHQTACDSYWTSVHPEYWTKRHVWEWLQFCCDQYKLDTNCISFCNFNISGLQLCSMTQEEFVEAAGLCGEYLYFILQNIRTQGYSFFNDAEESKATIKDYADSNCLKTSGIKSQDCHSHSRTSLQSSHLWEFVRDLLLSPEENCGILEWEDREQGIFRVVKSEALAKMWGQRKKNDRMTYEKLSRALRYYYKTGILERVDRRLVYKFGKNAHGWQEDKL
To be noted: protein: recombinant; tags: N-terminal GST; dsDNA, one strand shown. Summed up: as §1

Another assay addresses T12, ETV3 (Homo sapiens, UniProt P41162-2 1-143).
T12 sequence: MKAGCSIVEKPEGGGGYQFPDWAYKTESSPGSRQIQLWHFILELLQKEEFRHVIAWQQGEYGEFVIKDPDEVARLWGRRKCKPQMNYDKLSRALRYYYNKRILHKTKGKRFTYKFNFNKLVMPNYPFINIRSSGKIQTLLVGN
To be noted: protein: recombinant; tags: N-terminal GST; dsDNA, one strand shown. Summed up: as §1

Another assay concerns the target ETV6 (Homo sapiens, UniProt P41212 1-452). To be noted: protein: recombinant; tags: N-terminal GST; dsDNA, one strand shown. The method, boiled down:
as §1

Sequence of ETV1 (P50549 whole entry): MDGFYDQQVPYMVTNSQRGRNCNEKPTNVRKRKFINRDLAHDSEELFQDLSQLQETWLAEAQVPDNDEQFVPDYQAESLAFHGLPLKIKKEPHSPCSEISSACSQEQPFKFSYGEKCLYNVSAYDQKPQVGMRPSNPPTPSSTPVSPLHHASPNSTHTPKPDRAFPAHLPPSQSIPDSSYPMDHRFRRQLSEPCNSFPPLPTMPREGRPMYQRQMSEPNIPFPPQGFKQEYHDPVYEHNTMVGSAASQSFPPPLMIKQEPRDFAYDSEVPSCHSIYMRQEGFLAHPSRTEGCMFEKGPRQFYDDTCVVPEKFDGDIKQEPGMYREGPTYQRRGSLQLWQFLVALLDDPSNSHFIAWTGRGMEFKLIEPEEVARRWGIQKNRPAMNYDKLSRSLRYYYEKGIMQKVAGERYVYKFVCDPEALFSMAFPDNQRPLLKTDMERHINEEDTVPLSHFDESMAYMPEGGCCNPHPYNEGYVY
Sequence of HSF1 (Q00613 whole entry): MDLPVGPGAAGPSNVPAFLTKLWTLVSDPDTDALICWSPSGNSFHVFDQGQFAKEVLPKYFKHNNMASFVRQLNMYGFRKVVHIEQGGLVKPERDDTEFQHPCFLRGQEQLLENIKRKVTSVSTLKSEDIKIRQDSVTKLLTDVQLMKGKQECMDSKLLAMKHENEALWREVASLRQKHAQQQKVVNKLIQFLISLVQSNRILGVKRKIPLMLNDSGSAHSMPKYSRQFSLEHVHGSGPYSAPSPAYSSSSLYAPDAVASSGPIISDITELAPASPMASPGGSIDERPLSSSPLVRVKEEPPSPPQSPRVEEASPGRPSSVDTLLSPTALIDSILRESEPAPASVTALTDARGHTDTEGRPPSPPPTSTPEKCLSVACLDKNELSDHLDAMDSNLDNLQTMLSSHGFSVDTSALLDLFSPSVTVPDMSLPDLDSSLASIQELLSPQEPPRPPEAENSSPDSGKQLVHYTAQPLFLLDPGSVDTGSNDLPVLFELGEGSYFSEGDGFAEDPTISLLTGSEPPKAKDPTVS
Sequence of CRX (O43186 whole entry): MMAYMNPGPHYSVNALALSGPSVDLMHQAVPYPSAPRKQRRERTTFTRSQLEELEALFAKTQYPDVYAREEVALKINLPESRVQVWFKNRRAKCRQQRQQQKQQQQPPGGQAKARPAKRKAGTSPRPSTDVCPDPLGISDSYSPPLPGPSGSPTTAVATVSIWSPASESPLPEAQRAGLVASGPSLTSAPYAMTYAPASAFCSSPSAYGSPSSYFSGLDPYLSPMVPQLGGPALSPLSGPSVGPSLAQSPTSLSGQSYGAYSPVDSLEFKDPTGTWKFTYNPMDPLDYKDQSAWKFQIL
Sequence of ETV5 (P41161 whole entry): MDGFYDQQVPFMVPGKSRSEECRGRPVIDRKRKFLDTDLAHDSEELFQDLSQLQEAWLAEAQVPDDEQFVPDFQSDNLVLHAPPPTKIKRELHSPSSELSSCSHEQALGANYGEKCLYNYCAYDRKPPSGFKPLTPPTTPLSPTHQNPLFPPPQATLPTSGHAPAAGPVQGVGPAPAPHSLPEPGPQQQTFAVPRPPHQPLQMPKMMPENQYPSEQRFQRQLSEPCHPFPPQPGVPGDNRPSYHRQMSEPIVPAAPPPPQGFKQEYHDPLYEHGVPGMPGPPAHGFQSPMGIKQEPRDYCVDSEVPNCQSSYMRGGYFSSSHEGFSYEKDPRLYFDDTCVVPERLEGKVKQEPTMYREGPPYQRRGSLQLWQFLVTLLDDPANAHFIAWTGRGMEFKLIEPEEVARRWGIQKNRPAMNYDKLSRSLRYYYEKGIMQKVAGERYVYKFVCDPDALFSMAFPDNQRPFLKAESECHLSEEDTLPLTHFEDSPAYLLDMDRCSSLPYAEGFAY
Sequence of ELF4 (Q99607 whole entry): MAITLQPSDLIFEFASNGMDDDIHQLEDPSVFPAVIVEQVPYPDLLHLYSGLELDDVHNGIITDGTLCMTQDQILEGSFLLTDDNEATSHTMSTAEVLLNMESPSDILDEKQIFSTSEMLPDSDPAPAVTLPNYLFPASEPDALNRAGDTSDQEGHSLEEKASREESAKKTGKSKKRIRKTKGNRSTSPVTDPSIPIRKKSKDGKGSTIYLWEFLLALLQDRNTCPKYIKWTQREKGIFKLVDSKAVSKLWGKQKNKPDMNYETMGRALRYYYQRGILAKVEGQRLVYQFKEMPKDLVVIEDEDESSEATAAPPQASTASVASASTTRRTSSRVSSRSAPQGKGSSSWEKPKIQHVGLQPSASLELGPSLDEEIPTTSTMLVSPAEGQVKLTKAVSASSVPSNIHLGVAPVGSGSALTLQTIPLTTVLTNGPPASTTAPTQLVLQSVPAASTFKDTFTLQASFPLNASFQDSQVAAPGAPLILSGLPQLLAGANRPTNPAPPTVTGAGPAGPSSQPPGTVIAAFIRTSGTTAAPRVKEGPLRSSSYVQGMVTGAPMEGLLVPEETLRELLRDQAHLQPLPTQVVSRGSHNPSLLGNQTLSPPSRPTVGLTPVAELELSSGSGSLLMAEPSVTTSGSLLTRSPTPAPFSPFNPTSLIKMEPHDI
Sequence of ETV6 (P41212 whole entry): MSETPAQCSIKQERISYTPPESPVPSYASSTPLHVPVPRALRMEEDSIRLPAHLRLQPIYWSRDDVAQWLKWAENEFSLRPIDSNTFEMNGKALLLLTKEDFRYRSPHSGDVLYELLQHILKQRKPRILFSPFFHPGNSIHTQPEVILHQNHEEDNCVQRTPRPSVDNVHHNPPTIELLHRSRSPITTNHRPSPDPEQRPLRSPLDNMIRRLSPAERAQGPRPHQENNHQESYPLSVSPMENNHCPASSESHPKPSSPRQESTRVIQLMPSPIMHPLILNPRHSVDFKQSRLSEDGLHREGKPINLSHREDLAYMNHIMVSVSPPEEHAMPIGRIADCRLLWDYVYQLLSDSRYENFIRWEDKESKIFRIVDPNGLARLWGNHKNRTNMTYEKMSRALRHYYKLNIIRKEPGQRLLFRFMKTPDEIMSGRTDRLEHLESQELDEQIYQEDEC

As for CAAAAA, the binding signal in the assay with FEV was 1.2 fold enrichment (6-mer frequency, TF over GST control); with ETV5, 1.15 fold enrichment (6-mer frequency, TF over GST control); with HSF1, 1.08 fold enrichment (6-mer frequency, TF over GST control); with SPIC, 1.01 fold enrichment (6-mer frequency, TF over GST control); in the assay with ELF4, 1.18 fold enrichment (6-mer frequency, TF over GST control); with ELK4, 1.13 fold enrichment (6-mer frequency, TF over GST control). Also, the binding signal in the assay with ETV2 was 1.17 fold enrichment (6-mer frequency, TF over GST control); with ELF3, 1.12 fold enrichment (6-mer frequency, TF over GST control); in the assay with CRX, 1.02 fold enrichment (6-mer frequency, TF over GST control); in the assay with ETV1, 1.22 fold enrichment (6-mer frequency, TF over GST control); in the assay with ERF, 1.15 fold enrichment (6-mer frequency, TF over GST control); with ETV3L, 1.15 fold enrichment (6-mer frequency, TF over GST control). The binding signal with ETS2 was 1.12 fold enrichment (6-mer frequency, TF over GST control); in the assay with SPDEF it was 1.07 fold enrichment (6-mer frequency, TF over GST control); in the assay with ETV7, 1.1 fold enrichment (6-mer frequency, TF over GST control); with ELF5 it was 1.07 fold enrichment (6-mer frequency, TF over GST control); with ETV3, 1.12 fold enrichment (6-mer frequency, TF over GST control); in the assay with ETV6, 1.12 fold enrichment (6-mer frequency, TF over GST control).
